12-LOX inh – Primary qHTS assay for inhibitors of human arachidonate 12S-lipoxygenase (ALOX12): Round 2; Polyunsaturated fatty acid lipoxygenase ALOX12 (Homo sapiens), P18054; purified 12hLO, xylenol orange hydroperoxide absorbance; Potency, µM (highest dose often 108 µM), for inactives: top-dose activity change, negative = inhibition, usual class: inhibitors; hit rate 1.1% among 580,000; AID 1671190, 2021; note: potency is the fitted concentration of half-maximal effect
Target sequence (P18054 whole entry, looked up): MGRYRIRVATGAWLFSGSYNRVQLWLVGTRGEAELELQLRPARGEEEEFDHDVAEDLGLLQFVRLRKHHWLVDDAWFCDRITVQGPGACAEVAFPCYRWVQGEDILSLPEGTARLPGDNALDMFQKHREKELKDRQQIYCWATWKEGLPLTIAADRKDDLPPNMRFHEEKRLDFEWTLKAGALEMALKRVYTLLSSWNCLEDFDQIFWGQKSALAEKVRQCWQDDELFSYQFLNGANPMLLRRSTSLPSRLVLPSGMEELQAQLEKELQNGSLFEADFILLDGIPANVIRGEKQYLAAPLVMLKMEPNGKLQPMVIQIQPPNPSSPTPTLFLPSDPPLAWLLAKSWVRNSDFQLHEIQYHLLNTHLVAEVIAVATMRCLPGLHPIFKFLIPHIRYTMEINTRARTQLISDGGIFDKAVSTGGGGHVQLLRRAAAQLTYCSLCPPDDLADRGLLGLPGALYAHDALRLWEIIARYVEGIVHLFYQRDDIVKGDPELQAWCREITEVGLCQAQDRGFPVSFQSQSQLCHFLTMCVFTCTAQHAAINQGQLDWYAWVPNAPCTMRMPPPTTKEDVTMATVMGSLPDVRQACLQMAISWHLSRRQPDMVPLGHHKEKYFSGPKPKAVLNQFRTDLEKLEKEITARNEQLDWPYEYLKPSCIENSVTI
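Purified human 12hLO (150 nM final) in 25 mM Hepes, 0.01% Triton X-100, pH 7.0 was preincubated 15 min at room temperature with compound. Then 40 uM arachidonic acid was added, 30 min. Hydroperoxide was read by Fe-XO absorbance ratio 573/405 nm.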
DT40 TDP1 no CPT – qHTS for Inhibitors of human tyrosyl-DNA phosphodiesterase 1 (TDP1): qHTS in cells in absence of CPT; DT40 Tdp1-/- hTDP1 cells, no CPT, ATP luminescence, 48 h; Potency, µM (top dose mostly 46.2 µM), for inactives: top-dose activity change, negative = growth inhibition, most hits filed as inhibitors; hit rate 15% among 420,000; note: potency is the fitted concentration of half-maximal effect; nearly all actives have a fitted effect of over 55% in size
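Chicken DT40 Tdp1-/- cells complemented with human TDP1, screened without camptothecin (DMSO vehicle only), 400 cells/well. Compounds pin-transferred, cells incubated at 37 °C for at least 48 hr. Growth read as ATP-dependent luminescence (CellTiter-Glo, 30 min at RT).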
TDP1 cell CPT – qHTS for Inhibitors of human tyrosyl-DNA phosphodiesterase 1 (TDP1): qHTS in cells in presence of CPT. chicken DT40 Tdp1-/-;hTDP1 cells + 20 nM CPT, ATP luminescence, 48 h. Potency, µM (highest dose often 46.2 µM), for the others: at the top dose activity change, negative = growth inhibition, hits mostly inhibitors. hit rate 12% among 420,000; note: potency is the fitted concentration of half-maximal effect; nearly all actives have a fitted effect of over 55% in size
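Chicken DT40 Tdp1-/- cells stably complemented with human TDP1 were seeded at 400 cells/well in medium containing 20 nM camptothecin, exposed to pin-transferred compounds, and grown at 37 °C for at least 48 hr. Viability was read as ATP luminescence.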
IL1B secr inh – qHTS for Inhibitors of Inflammasome Signaling: IL-1-beta AlphaLISA Primary Screen | THP-1 LPS/ATP IL-1B secretion, AlphaLISA, 16 h; stronger effect = lower value | activity change, % at 57.5 µM | hit rate 4.7% among 360,000 | AID 743279, 2014; in the data active = activity change below about -50%; inconclusive = mostly about -30% to -49%
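Secreted IL-1B measured by AlphaLISA bead assay after 16 h compound exposure of THP-1 cells; compounds (final up to 57.5 uM) added 1 h before LPS (250 ng/mL) and ATP (1.25 mM) stimulation; lower signal means less secretion.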
HT1080 IDH1KD tx – qHTS for induction of synthetic lethality in tumor cells producing 2HG: qHTS for the HT-1080-IDH1KD cell line; HT-1080 IDH1 knockdown viability, ATP luminescence, 48 h; Potency, µM (series often up to 46.1 µM), for inactives: at the top dose activity, negative = toxicity, most hits filed as cytotoxic; hit rate 2% among 360,000; AID 686971, 2013;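 note: potency is the fitted concentration of half-maximal effect; 0% = DMSO wells and -100% = cell-free medium wells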
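Luminescent ATP read-out (CellTiter-Glo, 10 min at room temperature) after 48 h compound exposure at 37 °C gave viability of IDH1-knockdown HT-1080 cells. Activity was normalised to DMSO and cell-free wells, then fitted as concentration-response curves.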
HT1080-NT tox – qHTS for induction of synthetic lethality in tumor cells producing 2HG: qHTS for the HT-1080-NT fibrosarcoma cell line; HT-1080-NT fibrosarcoma viability, CellTiter-Glo ATP luminescence, 48 h; Potency, µM (highest dose often 46.1 µM), without a hit: at the top dose activity, negative = less viability, usual class: cytotoxic; hit rate 1.6% among 360,000; AID 686970, 2013;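 note: NT is the 2HG producing partner of a matched IDH1 knockdown line; potency is the fitted concentration of half-maximal effect; 0% = DMSO-treated cells and -100% = media-only wells without cells; nearly all actives have a fitted effect of over 55% in size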
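HT-1080-NT; 750 cells/well; 5% FBS RPMI; 48 h compound, 37 degrees C; CellTiter-Glo luminescence; curve fitting and curve-class assignment.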
Starred values were filed as active, the others as inactive; i = inactive; u = inconclusive; x = no result shown; [ ] = dose if it differs, or a comment. Shown is part of a subset that was picked to be rich in hits. Unless noted, calls come from the whole dose curve; as a rule, active = well fitted curve in the direction sought with a large enough effect; inconclusive = small, poorly fitted or top-dose-only effect, or another doubt; inactive = no such curve, though single readings can be large; an effect the other way counts as inactive or inconclusive. Unless noted, % is set by controls: 0 for no effect and ±100 for the full control effect.

SMILES | 12-LOX inh | DT40 TDP1 no CPT | TDP1 cell CPT | IL1B secr inh | HT1080 IDH1KD tx | HT1080-NT tox
c1ccc(-c2nnc(CN3CCCc4ccccc43)o2)cc1 | 0% | 23µM* | u | 16 | -5% | -2%
CCN1C(=NCCc2ccccn2)N[C@@H](c2cccc(C(F)(F)F)c2)C(C(=O)OC)=C1C | -9% | 16µM* | 11µM* | u | 1% | -10%
Cc1ccc(-n2c(SCc3cn4ccsc4n3)nc3ccccc3c2=O)cc1 | i | 21µM* | u | -21 | -28% | -9%
O=C1Nc2ccccc2CCC1Sc1nnc(-c2ccc(Cl)cc2)s1 (centres undefined) | 1% | 29µM* | u | -5 | 4% | u
O=C(Nc1ccccc1Cl)N1CCN(Cc2ccc3c(c2)OCO3)CC1 | -12% | -25% | -3% | -18 | 1% | -9%
c1ccc(-c2nc(CSc3ccc4c(c3)OCCO4)cs2)cc1 | -14% | x | x | x | x | x
COc1ccc(CNC(=O)c2cc3cc(OC)ccc3oc2=O)cc1 | -18% | 12µM* | 18µM* | 15 | u | -25%
Cc1ccc(NC(=O)c2oc3ccc(S(=O)(=O)N4CCOCC4)cc3c2C)c(C)c1 | -1% | u | u | 20 | -9% | -1%
CC/C(=C\C(=O)c1ccncc1)Nc1ccc(Br)cc1 | 60% | u | u | -67* | -8% | 0%
O=C1N(c2ccccc2)C[C@H]2CN(Cc3ccccc3)CCN12 | 21%[176 µM] | x | x | x | x | x
Fc1cccc(Cc2c(-c3cccc(Br)c3)nc3c(Cl)cc(C(F)(F)F)cn23)c1 | u | -13% | -19% | 0 | 16% | 22%
CC(C)c1nc(SCC(=O)NC2CCCC2)c2ccccc2n1 | -21% | u | -26% | u | 1% | -16%
COc1ccc(-c2nn(C)c3sc(C(=O)N4CCN(c5cc(Cl)ccc5C)CC4)cc23)cc1OC | -24% | 18µM* | 15µM* | x | x | x
CN1CCCCCCN(C(=O)COc2ccccc2)[C@H]2CCC[C@H]2C1=O | 64% | x | x | x | x | x
C(=N\Nc1nccc(-c2cccnc2)n1)/c1ccccc1 | 0% | u | 0.033µM* | -54* | -15% | 1%
CCOc1ccc(Nc2nc(Cc3nnc(SCC(=O)c4ccc(C)c(C)c4)o3)cs2)cc1 | -1% | 16µM* | 29µM* | 14 | u | u
O=C(NCc1ccco1)N1CCc2nc3cc(-c4ccccc4Cl)[nH]n3c(=O)c2C1 | 51% | x | x | x | x | x
Cn1c(SCc2ccc(C(F)(F)F)cc2)nc2c([nH]c3ccccc32)c1=O | -21% | 18µM* | 9.2µM* | x | x | x
COC(=O)C1=CN(Cc2ccc(C)cc2)C=C(C(=O)OC)C1c1ccc(F)c(F)c1 | x | 23µM* | u | -27 | -25% | -15%
OC(c1ccccc1)(c1ccccc1)C1CCN(C(=S)NCCc2ccccc2)CC1 | 40µM* | u | u | u | u | -16%
N#CCCN(C(=O)COC(=O)c1nn(-c2ccccc2)c(=O)c2ccccc12)c1ccccc1 | -2% | x | x | x | x | x
Cc1ccc(C)c(Oc2cc(NC(=O)CCCn3nc(C)c([N+](=O)[O-])c3C)cc([N+](=O)[O-])c2)c1 | -8% | u | u | u | u | 16µM*
CC(C)=CCN1CCN(Cc2ccccn2)CC1 | 15% | x | x | x | x | x
O=C(Nc1ccc2oc(-c3ccccc3)nc2c1)c1ccc(Cl)cc1 | 4% | x | x | x | x | x
Cc1noc([C@@H]2CC(F)(F)CN2C(=O)Cc2ccc(F)cc2)n1 | 6% | x | x | x | x | x
SMILES | 12-LOX inh | DT40 TDP1 no CPT | TDP1 cell CPT | IL1B secr inh | HT1080 IDH1KD tx | HT1080-NT tox
COc1ccc(Cc2nc3ccc(C(=O)N(C)Cc4nccs4)cc3o2)cc1OC | 0% | u | 10µM* | 36 | -19% | -10%
O=C(c1ccc(Cl)c(Cl)c1)N1CCC(=O)N([C@H](COCc2ccccc2)Cc2ccccc2)CC1 | u | 18µM* | 21µM* | -13 | u | u
O=C(CSc1n[nH]c(=O)n1C1CC1)Nc1cc(Cl)ccc1Oc1ccccc1 | 5% | 15µM* | 16µM* | -15 | -19% | -22%
N#CCCn1cc(/C=C2\NC(=S)N(c3ccccc3)C2=O)c(-c2ccc(-c3ccccc3)cc2)n1 | -23% | 8.2µM* | 6.5µM* | -8 | -19% | -13%
O=C1C2CCCCC2C(=O)N1c1cccc(OS(=O)(=O)c2ccccc2)c1 (centres undefined) | -3% | -5% | 1% | 15 | 1% | 10%
CN1CCN(S(=O)(=O)c2cccc(C(=O)N(C)Cc3c(F)cccc3Cl)c2)CC1 | u | u | u | 5 | -1% | -4%
CCN(CC)S(=O)(=O)c1cc(OC)ccc1N=Nc1ccc(O)c2ncccc12 | 25% | u | 7.3µM* | 34 | u | u
Cc1ccc(Nc2nc3ccccc3c3nncn23)cc1C | -1% | 16µM* | 8.2µM* | x | x | x
COc1ccc(C2(C)N(O)C(C)C(c3cccs3)=[N+]2[O-])cc1 (centres undefined) | -5% | x | x | x | x | x
CN(C)CC(=O)N1Cc2ccccc2CC2(CCCCN2Cc2ccccc2)C1 (centres undefined) | 2%[6.33 µM] | x | x | x | x | x
CNc1nn(-c2cccc(Cl)c2)nc1N | -14% | 2.1µM* | u | -13 | -12% | -13%
Cc1ccc(S(=O)(=O)N2CC3(O)CN(C(=O)OC(C)C)N(C(=O)OC(C)C)CC3(OC(=O)NC3CC3)C2)cc1 (centres undefined) | -8% | u | u | -21 | 18% | 13%
CCCNc1ncnc2onc(-c3ccccc3C)c12 | 8% | x | x | x | x | x
N#Cc1ccc(C(=O)NCCCSc2ccccc2)cc1 | 1% | 21µM* | u | 14 | -15% | -3%
O=C(Cc1ccccc1)N/N=C/c1cc(Br)cc(Cl)c1O | u | 2.3µM* | 3.7µM* | u | u | u
COCCN1CC(CO)C2(CCN(Cc3cccc(Cl)c3)CC2)C1 (centres undefined) | 22% | x | x | x | x | x
